Data on eight compounds can be found in PubChem BioAssay (NCI).

Test systems include DU-145 prostate; K-562 leukemia; MALME-3M melanoma; MDA-MB-231 breast; RXF 393 renal; SF-268 CNS; SF-295 CNS; SF-539 CNS; UACC-257 melanoma; M14 melanoma; HT29 colon; SNB-75 CNS; SNB-19 CNS; U251 CNS; PC-3 prostate; SK-MEL-5 melanoma; UACC-62 melanoma; LOX IMVI melanoma; SK-MEL-28 melanoma; HCT-15 colon.
Test in all cases: NCI-60 one-dose screen, 48 h (100 = growth as untreated, 0 = no growth, -100 = all killed)
Holding throughout (conditions): 10 µM unless noted

About 83,000 compounds went through this panel and 20% of them were active in at least one assay; those are over-represented in the sample as a whole.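 Activity criterion: percent growth below 10, measured after cells in 96-well plates were exposed to a single compound concentration for 48 hours.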 A number with no mark means an inactive call. Active and inactive are the calls of the source.

Take `COc1cc(C2CC(c3ccc(Nc4ccnc5cc(Cl)ccc45)cc3)=NN2C=O)cc(OC)c1OC` (configuration not stated): the growth with DU-145 prostate is 66.4%; in the assay with K-562 leukemia, 26%; in the assay with MALME-3M melanoma, 25.2%; in the assay on MDA-MB-231 breast, 85.8%; in the assay on RXF 393 renal, 83.6%; with SF-268 CNS it was 90.1%. Also, the growth in the assay with SF-295 CNS was 75.2%; with SF-539 CNS it was 73.2%; with UACC-257 melanoma, 60.1%; in the assay on M14 melanoma, 75.1%; in the assay on HT29 colon it was -37.3% (active); in the assay with SNB-75 CNS it was 75.7%. Besides, the growth was 82% with SNB-19 CNS; 44.6% in the assay on U251 CNS; 80.6% in the assay with PC-3 prostate; 37.3% in the assay on SK-MEL-5 melanoma; 46.3% in the assay with UACC-62 melanoma; 0.138% (active) in the assay on LOX IMVI melanoma. The growth in the assay on SK-MEL-28 melanoma is 22.4%.

In the case of `CC(C)=C[C@@H]1c2c(c3ccccc3n(C)c2=O)O[C@H]2c3c(c4ccccc4n(C)c3=O)OC(C)(C)[C@@H]12`, the growth in the assay with DU-145 prostate was 106%; in the assay on K-562 leukemia, 56.1%; in the assay with MALME-3M melanoma, 99.4%; in the assay on MDA-MB-231 breast it was 85.8%; in the assay with RXF 393 renal, 88.9%; in the assay on SF-268 CNS it was 86.1%. For the same compound, the growth was 65.5% with SF-295 CNS; 81.2% in the assay with SF-539 CNS; 82.2% in the assay on UACC-257 melanoma; 98.9% with M14 melanoma; 77.9% in the assay on HT29 colon; 60.6% with SNB-75 CNS. Further, the growth is 99.2% in the assay with SNB-19 CNS; 84.5% in the assay with U251 CNS; 6.54% (active) in the assay with PC-3 prostate; 61.5% with SK-MEL-5 melanoma; 65.6% in the assay with UACC-62 melanoma; 67% in the assay with LOX IMVI melanoma. Further, the growth with SK-MEL-28 melanoma is 104%.

In the case of `CCCCc1ccc(Nc2ccc(Nc3ccc(CCCC)cc3S(=O)(=O)O)c3c2C(=O)c2ccccc2C3=O)c(S(=O)(=O)O)c1`, the growth was 107% in the assay on DU-145 prostate; 114% with K-562 leukemia; 110% with MALME-3M melanoma; 83.1% in the assay with MDA-MB-231 breast; 95% in the assay with RXF 393 renal; 99.7% in the assay on SF-268 CNS. For the same compound, the growth with SF-295 CNS was 101%; in the assay with SF-539 CNS, 96.5%; in the assay with UACC-257 melanoma, 88.3%; in the assay on HCT-15 colon it was 104%; with HT29 colon, 113%; in the assay on SNB-75 CNS, 89.9%. In addition, the growth in the assay with SNB-19 CNS is 104%; in the assay with U251 CNS it was 103%; in the assay with PC-3 prostate, 39.1%; in the assay with SK-MEL-5 melanoma, 91.9%; in the assay with UACC-62 melanoma, 84.5%; in the assay with LOX IMVI melanoma, 86.4%. Further, the growth in the assay on SK-MEL-28 melanoma is 108%.

Regarding `Cc1ccc(/C=C/c2c(C(=O)/C=C/c3ccc(Cl)cc3)c(C)nc3ccccc23)cc1`, the growth with DU-145 prostate was -38.8% (active); with K-562 leukemia it was 5.31% (active); in the assay with MALME-3M melanoma it was -31.2% (active); with MDA-MB-231 breast, -24.2% (active); in the assay with RXF 393 renal, -66.4% (active); in the assay with SF-268 CNS it was 38.1%. The growth was -29.3% (active) with SF-295 CNS; -85.5% (active) in the assay with SF-539 CNS; 8.99% (active) in the assay on UACC-257 melanoma; -0.212% (active) in the assay with M14 melanoma; 8.51% (active) in the assay with HT29 colon; 68.8% in the assay with SNB-75 CNS. The growth was -21.4% (active) in the assay on SNB-19 CNS; -36.9% (active) with U251 CNS; 11.6% with PC-3 prostate; -40.6% (active) with SK-MEL-5 melanoma; -32.8% (active) with UACC-62 melanoma; -91% (active) with LOX IMVI melanoma. For the same compound, in the assay with SK-MEL-28 melanoma, the growth is -55% (active).

On to `CCCCCCCC/C=C\CCCCCCCCOc1ccccc1CC(=O)NCC[N+](C)(C)C`, for which the growth in the assay with DU-145 prostate was 80.1%; in the assay on K-562 leukemia it was 54.6%; with MALME-3M melanoma, 89.8%; with MDA-MB-231 breast, 72.9%; in the assay with RXF 393 renal, 16.6%; in the assay on SF-268 CNS, 65.9%. The growth with SF-295 CNS was 63.8%; with SF-539 CNS, 77.5%; in the assay on UACC-257 melanoma, 88.9%; in the assay on M14 melanoma, 57.4%; in the assay on HT29 colon, 33.4%; with SNB-75 CNS, 45.9%. In addition, the growth was 25.3% with SNB-19 CNS; 12.7% in the assay with U251 CNS; 4.4% (active) in the assay with PC-3 prostate; 74.7% with SK-MEL-5 melanoma; 66.5% in the assay on UACC-62 melanoma; 74.1% in the assay on LOX IMVI melanoma. Also, in the assay on SK-MEL-28 melanoma, the growth was 88.8%.

Take `Cc1ccc2c(c1)Sc1c(ccc3ccccc13)N2`: the growth in the assay with DU-145 prostate is 82.9%; in the assay on K-562 leukemia it was 39.7%; with MALME-3M melanoma, 90.7%; with MDA-MB-231 breast it was 50.6%; with RXF 393 renal, 63.6%; in the assay on SF-268 CNS, 59.5%. Besides, the growth with SF-295 CNS was 69.8%; with SF-539 CNS, 47.5%; in the assay on UACC-257 melanoma, 80.4%; in the assay with M14 melanoma it was 65.4%; in the assay on HT29 colon, 73.3%; with SNB-75 CNS, 51.8%. Besides, the growth in the assay with SNB-19 CNS was 94.5%; in the assay with U251 CNS, 45.3%; in the assay on PC-3 prostate, 61%; with SK-MEL-5 melanoma, 46%; in the assay on UACC-62 melanoma, 58.9%; in the assay with SK-MEL-28 melanoma, 84.7%.

Regarding `Cc1ccc2nc(NC(=O)CSc3nc(-c4ccccc4)c(C#N)c(=O)n3Cc3ccccc3)sc2c1`, the growth in the assay on DU-145 prostate is 103%; in the assay on K-562 leukemia it was 73.3%; with MALME-3M melanoma, 78.6%; with MDA-MB-231 breast it was 82.5%; with RXF 393 renal it was 75.8%; in the assay with SF-268 CNS, 92.1%. Further, the growth was 95.3% in the assay with SF-295 CNS; 90.4% in the assay with SF-539 CNS; 98.3% in the assay with UACC-257 melanoma; 88.1% in the assay with M14 melanoma; 78.3% in the assay with SNB-19 CNS; 87.8% with U251 CNS. Besides, the growth was 71.9% in the assay on PC-3 prostate, 83.1% in the assay on SK-MEL-5 melanoma, 53.5% with UACC-62 melanoma and 79.1% with SK-MEL-28 melanoma.

Turning to `C=C(C)[C@@H]1CC=C2c3sc(-c4ccc(C)cc4)nc3C[C@@H](C)[C@]2(C)C1`, the growth was 114% in the assay with DU-145 prostate; 97% in the assay with K-562 leukemia; 104% with MALME-3M melanoma; 107% in the assay with MDA-MB-231 breast; 113% in the assay on RXF 393 renal; 99.7% in the assay with SF-268 CNS. Also, the growth in the assay with SF-295 CNS was 104%; in the assay with SF-539 CNS, 102%; with UACC-257 melanoma it was 105%; with M14 melanoma, 100%; with HT29 colon, 98.8%; with SNB-75 CNS, 87.4%. Moreover, the growth with SNB-19 CNS is 101%; in the assay on U251 CNS, 97.5%; with PC-3 prostate, 95.5%; in the assay on SK-MEL-5 melanoma, 101%; in the assay on UACC-62 melanoma it was 93.2%; in the assay with SK-MEL-28 melanoma it was 103%.
